Records with an inconclusive call do not appear. Where a call stands in place of a potency, no number is given. Active and inactive are the calls of the source. The call rests on the fitted dose curve; in most records, active means well fitted cell-killing curve with a large enough effect; inconclusive means small, poorly fitted or top-dose-only effect, or effect the other way; inactive means no such curve, though single readings can be large or run the other way.
Assay: qHTS assay to identify small molecule inhibitors of chordoma cells - UCH-1 (AID 1259355); further: nearly all actives have a fitted effect of over 55% in size
Details: UCH-1 chordoma viability, CellTiter-Glo, 48 h, combination, with auranofin plus four topoisomerase inhibitors; series mostly up to 46.1 µM
Procedure, shortened: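 Seed 800 cells per well; incubate overnight at 37 C, 5% CO2. Add test compounds (15 concentrations), then the auranofin–topoisomerase-agent combination. Incubate 48hr, add CellTiter-Glo, wait 30min, read luminescence.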

SMILES | Potency
CC(C)OC(=O)Nc1ccc2nc(-c3cscn3)[nH]c2c1 | inactive
CC(C)=CCC/C(C)=C/CC/C(C)=C/CC/C=C(\C)CC/C=C(\C)CCC=C(C)C | inactive
CCOC(=O)Cc1ccc(-c2ccccc2)cc1 | inactive
CC1CCCCN1CCCOC(=O)c1ccccc1 (configuration not stated) | inactive
CC(=O)N=c1sc(S(N)(=O)=O)nn1C | inactive
COC1[C@@H](O[C@@H]2O[C@H](C)[C@@H](O[C@H]3C[C@@](C)(O)[C@H](OC(=O)CC(C)C)[C@H](C)O3)[C@H](N(C)C)[C@H]2O)[C@@H](CC=O)C[C@@H](C)[C@@H](O)/C=C/C=C/C[C@@H](C)OC(=O)C[C@H]1OC(C)=O (some centres not stated) | inactive
CC1(C)S[C@@H]2[C@H](N3C(=O)C(c4ccccc4)NC3(C)C)C(=O)N2[C@H]1C(=O)O (some centres not stated) | inactive
OC/C=C/c1ccccc1 | inactive
CCN(CC)CCOC(=O)c1cccnc1 | inactive
O=C(O)Cc1nn(Cc2ccc(Br)cc2F)c(=O)c2ccccc12 | inactive
[O-][N+](=Nc1ccccc1)c1ccccc1 | inactive
C[C@@](Cc1ccc(O)c(O)c1)(NN)C(=O)O | inactive
C=CC1=C(C(=O)O)N2C(=O)[C@@H](NC(=O)/C(=N/OCC(=O)O)c3csc(N)n3)[C@H]2SC1 (stereo in doubt) | inactive
CC(C)(C)CC(C)(C)c1ccc(OCCO)cc1 | inactive
CC(CNC(=O)c1cccnc1)NC(=O)c1cccnc1 (configuration not stated) | inactive
CNCC(O)c1ccc(OC(=O)C(C)(C)C)c(OC(=O)C(C)(C)C)c1 (configuration not stated) | inactive
CO/N=C(/C(=O)N[C@@H]1C(=O)N2C(C(=O)O)=C(COC(N)=O)CS[C@H]12)c1ccco1 | inactive
